# PMC9911399, “Two distinct binding modes provide the RNA-binding protein RbFox with extraordinary sequence specificity”
# Substitutions are numbered along the chain they refer to; changes in the protein carry UniProt numbers. The full ranking holds about 16,000 sequences; the median of “ka relative to ugcaugu” is about 0.096, and the highest 2% start at about 0.35. What follows is part of a selection rich in the highest values, with near analogues and random picks from the rest.
# T1: RBFOX1 RRM RbFoxmut (Fox-RRM*) (Homo sapiens, UniProt Q9NWB1 109-208, R118D;E147R;N151S;E152T)
# T1 sequence: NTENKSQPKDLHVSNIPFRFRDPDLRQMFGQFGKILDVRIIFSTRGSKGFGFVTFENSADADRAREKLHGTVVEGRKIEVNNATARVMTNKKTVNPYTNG
# B1: UGCUUUG (DNA:RNA)
# RNA: GGGAGACCGGAAUUCAGAUUGUCCUGCUUUGUUAAAUCCCGUCGUAGCCACCA
# DNA 1: CAATCTGAATTCCGGTCTCCC
# DNA 2: TGGTGGCTACGACGGGATT
# B2: CUGAGUG (DNA:RNA)
# RNA: B1 RNA with U25C, G26U, C27G, U28A, U29G
# DNA 1: CAATCTGAATTCCGGTCTCCC
# DNA 2: TGGTGGCTACGACGGGATT
# B3: UCACCCA (DNA:RNA)
# RNA: B1 RNA with G26C, C27A, U28C, U29C, U30C, G31A
# DNA 1: CAATCTGAATTCCGGTCTCCC
# DNA 2: TGGTGGCTACGACGGGATT
# B4: UAGGGAC (DNA:RNA)
# RNA: B1 RNA with G26A, C27G, U28G, U29G, U30A, G31C
# DNA 1: CAATCTGAATTCCGGTCTCCC
# DNA 2: TGGTGGCTACGACGGGATT
# B5: CAGGUUG (DNA:RNA)
# RNA: B1 RNA with U25C, G26A, C27G, U28G
# DNA 1: CAATCTGAATTCCGGTCTCCC
# DNA 2: TGGTGGCTACGACGGGATT
# B6: CACCAGG (DNA:RNA)
# RNA: B1 RNA with U25C, G26A, U28C, U29A, U30G
# DNA 1: CAATCTGAATTCCGGTCTCCC
# DNA 2: TGGTGGCTACGACGGGATT
# B7: AGGGGGG (DNA:RNA)
# RNA: B1 RNA with U25A, C27G, U28G, U29G, U30G
# DNA 1: CAATCTGAATTCCGGTCTCCC
# DNA 2: TGGTGGCTACGACGGGATT
# B8: GAGGAGG (DNA:RNA)
# RNA: B1 RNA with U25G, G26A, C27G, U28G, U29A, U30G
# DNA 1: CAATCTGAATTCCGGTCTCCC
# DNA 2: TGGTGGCTACGACGGGATT
# B9: ACCAGGG (DNA:RNA)
# RNA: B1 RNA with U25A, G26C, U28A, U29G, U30G
# DNA 1: CAATCTGAATTCCGGTCTCCC
# DNA 2: TGGTGGCTACGACGGGATT
# B10: AGGGUUG (DNA:RNA)
# RNA: B1 RNA with U25A, C27G, U28G
# DNA 1: CAATCTGAATTCCGGTCTCCC
# DNA 2: TGGTGGCTACGACGGGATT
# B11: GAGGUUG (DNA:RNA)
# RNA: B1 RNA with U25G, G26A, C27G, U28G
# DNA 1: CAATCTGAATTCCGGTCTCCC
# DNA 2: TGGTGGCTACGACGGGATT
# B12: ACCGAGG (DNA:RNA)
# RNA: B1 RNA with U25A, G26C, U28G, U29A, U30G
# DNA 1: CAATCTGAATTCCGGTCTCCC
# DNA 2: TGGTGGCTACGACGGGATT
# B13: CCCCAGG (DNA:RNA)
# RNA: B1 RNA with U25C, G26C, U28C, U29A, U30G
# DNA 1: CAATCTGAATTCCGGTCTCCC
# DNA 2: TGGTGGCTACGACGGGATT
# B14: UCCCCAC (DNA:RNA)
# RNA: B1 RNA with G26C, U28C, U29C, U30A, G31C
# DNA 1: CAATCTGAATTCCGGTCTCCC
# DNA 2: TGGTGGCTACGACGGGATT
# B15: CUACCCG (DNA:RNA)
# RNA: B1 RNA with U25C, G26U, C27A, U28C, U29C, U30C
# DNA 1: CAATCTGAATTCCGGTCTCCC
# DNA 2: TGGTGGCTACGACGGGATT
# B16: GUGUCAG (DNA:RNA)
# RNA: B1 RNA with U25G, G26U, C27G, U29C, U30A
# DNA 1: CAATCTGAATTCCGGTCTCCC
# DNA 2: TGGTGGCTACGACGGGATT
# B17: AUACAAG (DNA:RNA)
# RNA: B1 RNA with U25A, G26U, C27A, U28C, U29A, U30A
# DNA 1: CAATCTGAATTCCGGTCTCCC
# DNA 2: TGGTGGCTACGACGGGATT
# B18: CAAUGCG (DNA:RNA)
# RNA: B1 RNA with U25C, G26A, C27A, U29G, U30C
# DNA 1: CAATCTGAATTCCGGTCTCCC
# DNA 2: TGGTGGCTACGACGGGATT
# B19: GGGAUGA (DNA:RNA)
# RNA: B1 RNA with U25G, C27G, U28A, U30G, G31A
# DNA 1: CAATCTGAATTCCGGTCTCCC
# DNA 2: TGGTGGCTACGACGGGATT
# B20: CGCGCUU (DNA:RNA)
# RNA: B1 RNA with U25C, U28G, U29C, G31U
# DNA 1: CAATCTGAATTCCGGTCTCCC
# DNA 2: TGGTGGCTACGACGGGATT
# Target: T1, RBFOX1 RRM RbFoxmut (Fox-RRM*)
# Test: EMSA; HiTS-Eq, 1 nM pool, 10 min; buffer printed only for the single-RNA assays: 10 mM Tris pH 7.5, 150 mM NaCl, 3.4 mM EDTA, 0.001% NP-40, 30 C
# Settings: tags: His6 N-terminal (pET28a); label: 5' 32P
# How it was run: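 Purified wild-type or mutant RbFox RRM at increasing concentrations was equilibrated with 1 nM of 5′-radiolabelled RNA carrying 7 randomized nucleotides for 10 min in 50 µL. Unbound RNA was separated by 8% native PAGE and sequenced. Relative association constants came from read-count changes of each RNA species compared with the control reaction, normalised to the cognate motif.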
row,Binder,binding signal
1,B1,0.179 KA relative to UGCAUGU
2,B2,0.142 KA relative to UGCAUGU
3,B3,0.0824 KA relative to UGCAUGU
4,B4,0.0789 KA relative to UGCAUGU
5,B5,0.371 KA relative to UGCAUGU
6,B6,0.0996 KA relative to UGCAUGU
7,B7,0.104 KA relative to UGCAUGU
8,B8,0.0833 KA relative to UGCAUGU
9,B9,0.0771 KA relative to UGCAUGU
10,B10,0.578 KA relative to UGCAUGU
11,B11,0.552 KA relative to UGCAUGU
12,B12,0.0689 KA relative to UGCAUGU
13,B13,0.0949 KA relative to UGCAUGU
14,B14,0.118 KA relative to UGCAUGU
15,B15,0.0609 KA relative to UGCAUGU
16,B16,0.137 KA relative to UGCAUGU
17,B17,0.0924 KA relative to UGCAUGU
18,B18,0.13 KA relative to UGCAUGU
19,B19,0.267 KA relative to UGCAUGU
20,B20,0.1 KA relative to UGCAUGU
